Measured values from PubChem BioAssay (NCATS).
Several values for one entry are separate records, joined by “and”; a condition that tells them apart may be missing. Equal entries are not always repeated. Records with an inconclusive call do not appear. A number with no mark means an inactive call. Activity calls are given as the source filed them. The call rests on the fitted dose curve; in most records, active means well fitted activation curve with a large enough effect; inconclusive means small, poorly fitted or top-dose-only effect; inactive means no such curve, though single readings can be large or run the other way.

These compounds were tested against Cellular tumor antigen p53 (Homo sapiens) (UniProt P04637) (assay: Primary qHTS for small molecule compounds that upregulate eGFP-tagged delta133p53alpha (in N-terminal) cells. (AID 2060322; further: nearly all actives have a fitted effect of over 75% in size;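 on activation: series mostly up to about 56 µM; 0% = DMSO vehicle and 100% = reference activator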)). Conditions: NCI-H358 eGFP-delta133p53alpha fluorescence, 24 h; activation: active compounds read high.
Chain of Cellular tumor antigen p53 (Homo sapiens) (P04637 whole entry, looked up): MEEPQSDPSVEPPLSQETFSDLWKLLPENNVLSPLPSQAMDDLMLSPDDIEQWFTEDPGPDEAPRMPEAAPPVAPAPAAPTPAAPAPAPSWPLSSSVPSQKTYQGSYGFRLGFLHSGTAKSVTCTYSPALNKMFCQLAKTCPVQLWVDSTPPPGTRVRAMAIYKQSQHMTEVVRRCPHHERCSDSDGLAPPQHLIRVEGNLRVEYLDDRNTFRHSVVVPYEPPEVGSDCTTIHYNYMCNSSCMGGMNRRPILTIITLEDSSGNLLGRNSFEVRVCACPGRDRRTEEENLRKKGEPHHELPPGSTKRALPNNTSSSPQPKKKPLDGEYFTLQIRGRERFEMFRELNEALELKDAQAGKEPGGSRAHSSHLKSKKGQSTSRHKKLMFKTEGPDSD
In short: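 NCI-H358 cells pre-induced 24 h with 10 ng/ml doxycycline to express N-terminal eGFP-delta133p53alpha, then dosed 24 h at 37C without doxycycline; fixed, Hoechst-stained, GFP intensity by laser scanning cytometry, normalized to DMSO (0%) and 57.5 uM 5-azacytidine (100%).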
Potency means the concentration at half of the fitted maximal effect.

In order of rising activation:
1. CNC(=O)c1cnn(-c2nc(N)c3ncn([C@@H]4O[C@H](CO)[C@@H](O)[C@H]4O)c3n2)c1  -18.4%
2. C[C@@H]1CC[C@@]2(OC1)O[C@H]1C[C@H]3[C@@H]4CC[C@H]5C[C@@H](O)CC[C@]5(C)[C@H]4CC(=O)[C@]3(C)[C@H]1[C@@H]2C  -17.6%
3. CC(=O)N(CC(O)CO)c1c(I)c(C(=O)NCC(O)CO)c(I)c(C(=O)NCC(O)CO)c1I (configuration not stated)  -16.7%
4. Cc1cc(C)cc(OCC2CNC(=O)O2)c1 (configuration not stated)  -11.9%
5. Cc1cc(C)c(NC(=O)CN(CC(=O)O)CC(=O)O)c(C)c1Br  -11.9%
6. COc1ccc(S(=O)(=O)Nc2nnc(CC(C)C)s2)cc1  -11.7%
7. CC(=O)N[C@H]1[C@@H]([C@H](O)[C@H](O)CO)OC(C(=O)O)=C[C@@H]1N=C(N)N  -10.7%
8. CC(=O)Nc1ccc(S(=O)(=O)Nc2ccc([N+](=O)[O-])cc2)cc1  -10.7%
9. NC(=O)NC(=O)Cc1ccccc1  -10%
10. CC1(C)[C@H](O[C@H]2O[C@H](C(=O)O)[C@@H](O)[C@H](O)[C@H]2O[C@@H]2O[C@H](C(=O)O)[C@@H](O)[C@H](O)[C@H]2O)CC[C@@]2(C)[C@H]1CC[C@]1(C)[C@H]2C(=O)C=C2[C@H]3C[C@@](C)(C(=O)O)CC[C@]3(C)CC[C@]21C  -5.71%
11. CCOC(=O)c1ccccc1O  -2.51%
12. CCCCc1cc2ccccc2c(OCCN(C)C)n1  -0.565%
13. CC(C)(C)C(=O)OCOC(=O)C1N2C(=O)CC2S(=O)(=O)C1(C)C (configuration not stated)  3.95%
14. O=c1cc[nH]c(=S)[nH]1  7.34%
15. CC(C)(C)C(=O)OCOC(=O)[C@@H]1N2C(=O)[C@@H](NC(=O)[C@H](N)c3ccccc3)[C@H]2SC1(C)C  7.53%
16. COc1ccnc2c1CCCCC2S(=O)c1nc2ccccc2[nH]1 (configuration not stated)  11.9%
17. CCCCCCCCCCC(CO)CCCCCCCC (configuration not stated)  16.4%
18. Cc1cc(=O)[nH]c(=S)[nH]1  19.2%
19. Cc1ccc2nc(NC(=O)CSc3nc4c(c(=O)n3C)SC(C)C4)sc2c1 (configuration not stated)  21.2%
20. Cc1cc(Nc2cc(N3CCN(C)CC3)nc(C=Cc3ccccc3)n2)n[nH]1  51.8%

For `COc1cccc(N(C)C(=S)Oc2ccc3c(c2)CCCC3)n1`, the activation was 25.4% and -4.03%.

With `Cc1cc(C(C)(C)C)c(O)c(C(C)(C)C)c1` the Potency was 21.9 µM (active).
